The record followed here is PubChem BioAssay (NCI).

The panel holds about 83,000 compounds, 20% with a hit somewhere; the sample as a whole holds those more often.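 Method: cells in 96-well plates; compound added at one concentration; 48 h incubation; percent growth measured; values under 10 scored active.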 Unmarked numbers belong to inactive results. Calls of active or inactive are those of the source.

What all share (test): NCI-60 one-dose screen, 48 h (100 = growth as untreated, 0 = no growth, -100 = all killed)
What all share (conditions): 10 µM unless noted

The test system of experiment [1] is HCT-15 colon.
For experiment [2], the system named is HT29 colon.
Experiment [3] has as its system SNB-75 CNS.
Experiment [4] concerns SNB-19 CNS.
Experiment [5] deals with U251 CNS.
Experiment [6] has as its system PC-3 prostate.
For experiment [7], the system named is SK-MEL-5 melanoma.
Experiment [8] concerns UACC-62 melanoma.
Experiment [9] relates to LOX IMVI melanoma.
For experiment [10], the system named is SK-MEL-28 melanoma.
Experiment [11] concerns SK-MEL-2 melanoma.
Experiment [12] has as its system EKVX NSCLC.
For experiment [13], the system named is SN12C renal.
Experiment [14] relates to UO-31 renal.
Experiment [15] concerns TK-10 renal.
In experiment [16] the test system is ACHN renal.
The subject of experiment [17] is CAKI-1 renal.
The test system of experiment [18] is A498 renal.
Experiment [19] deals with CCRF-CEM leukemia.
The test system of experiment [20] is MOLT-4 leukemia.

On to `CCOC(=O)c1c2c(n3c1NCC3)-c1ccccc1C2=O`, for which the growth was 99.3% in experiment [1]; 98.1% in experiment [2]; 83.5% in [3]; 99.3% in experiment [4]; 101% in experiment [5]; 91.1% in experiment [6]. Moreover, the growth was 93.3% in experiment [7]; 98.6% in experiment [8]; 97.9% in [9]; 103% in [10]; 79.3% in experiment [11]; 95.8% in experiment [12]. Moreover, the growth is 98.3% in experiment [13]; 39.8% in [14]; 96.4% in experiment [15]; 97.3% in experiment [16]; 89.9% in experiment [17]; 100% in [18]. Further, the growth is 85% in [19] and 87.8% in experiment [20].
Regarding `CCOC(=O)C1=C(c2ccccc2)N=c2s/c(=C/c3ccc(Br)cc3)c(=O)n2C1c1ccc(O)cc1` (stereo not given), the growth in experiment [1] was 82.3%; in [2], 87.6%; in [3] it was 68.7%; in experiment [4], 86.7%; in [5], 81.1%; in experiment [6], 64.1%. Besides, the growth in experiment [7] was 91.9%; in [8], 76.1%; in experiment [9], 91.7%; in experiment [10], 92.5%; in experiment [11], 95.9%; in [12], 76.8%. For the same compound, the growth in experiment [13] is 85.2%; in experiment [14], 78.5%; in [15], 91.7%; in [16], 104%; in experiment [17], 62.2%; in experiment [18] it was 73.2%. In addition, the results for the growth in experiment [19] and in [20] were 83% and 68%, respectively.
Take `C=NNc1ccccc1`: the growth in [1] was 87.4%; in [2] it was 108%; in [3], 90.9%; in experiment [4], 93.8%; in [5] it was 88.1%; in experiment [6], 63.8%. Moreover, the growth in experiment [7] is 98.8%; in experiment [8] it was 50.2%; in experiment [9], 62.8%; in experiment [10], 117%; in [11], 123%; in [12], 92.8%. Moreover, the growth was 89.6% in [13]; 71% in experiment [14]; 127% in experiment [15]; 78% in experiment [16]; 84.1% in [17]; 77.1% in [18]. In addition, the growth in experiment [19] is 71.5%; in experiment [20], 105%.
As to `COc1ccc2c(c1)c(-c1nc(-c3cn(C)c4ncccc34)cs1)cn2CCO`, the growth in experiment [1] was 61.1%; in experiment [2], 75.3%; in experiment [3], 91.3%; in experiment [4], 90.2%; in [5], 78.5%; in experiment [6], 69.1%. For the same compound, the growth in experiment [7] was 74.2%; in [8], 80.4%; in [9] it was 59.3%; in experiment [10], 86%; in [11], 93%; in [12], 67.5%. Further, the growth in experiment [13] is 86.1%; in [14] it was 67.7%; in [15] it was 83%; in experiment [16], 72.1%; in [17], 88.7%; in experiment [18], 49.3%. The results for the growth in [19] and in experiment [20] were 43.3% and 58.2%, respectively.
For the compound `N#Cc1nc2c(S(=O)(=O)c3ccccc3)c(N)n(Cc3cccnc3)c2nc1C#N`, the growth in experiment [1] is 101%; in experiment [2], 104%; in experiment [3], 57.4%; in [4], 75.9%; in experiment [5] it was 75.5%; in [6], 67%. Moreover, the growth in experiment [7] was 93.6%; in [8] it was 85.6%; in experiment [9] it was 88.3%; in experiment [10], 89.3%; in experiment [11], 111%; in experiment [12] it was 76.7%. The growth in [13] is 138%; in experiment [14] it was 58.4%; in experiment [15], 99.2%; in experiment [16], 96.2%; in experiment [17], 96.3%; in experiment [18] it was 104%. The growth in [19] is 35.3%; in experiment [20], 50%.
As for `O=S(=O)(c1ccccc1)N1CCCN(c2nc(-c3ccccc3)nc3nc(-c4ccccc4)oc23)CC1`, the growth was 109% in [1]; 109% in experiment [2]; 88.5% in [3]; 101% in experiment [4]; 107% in experiment [5]; 105% in experiment [6]. Further, the growth in [7] was 103%; in [8] it was 102%; in [9], 99.9%; in [10] it was 110%; in [11], 108%; in experiment [12] it was 107%. For the same compound, the growth in experiment [13] was 98.5%; in experiment [14], 85.3%; in experiment [15], 114%; in [16], 104%; in experiment [17], 91.7%; in [18] it was 96.9%. For the same compound, the growth in experiment [19] was 105%; in experiment [20] it was 100%.
As for `CCC(C)Nc1ccc(NC(C)CC)cc1` (stereo not given), the growth is 97.7% in experiment [1]; 71.5% in [2]; 83.2% in [3]; 101% in experiment [4]; 87.9% in [5]; 80.7% in experiment [6]. In addition, the growth is 100% in experiment [7]; 87.1% in experiment [8]; 74% in [9]; 104% in experiment [10]; 91.6% in experiment [11]; 86% in experiment [12]. The growth was 19.8% in [13]; 84.4% in [14]; 107% in [15]; 85.5% in experiment [16]; 96.2% in experiment [17]; 97.5% in experiment [18]. Also, the growth was 79% in experiment [19] and 59.1% in [20].
Turning to `COc1cccc(/C=C2\COc3ccc(O)cc3C2=O)c1`, the growth in experiment [1] was 40.6%; in experiment [2], 37.8%; in [3], 82.4%; in [4] it was 65.6%; in experiment [5] it was 45.1%; in experiment [6], 76.8%. Also, the growth was 96.6% in experiment [7]; 63.3% in [8]; 18.7% in [9]; 108% in experiment [10]; 104% in [11]; 98.4% in experiment [12]. For the same compound, the growth in experiment [13] was 30.1%; in [14] it was 69.1%; in experiment [15], 101%; in experiment [16], 84.7%; in [17], 80.4%; in experiment [18] it was 104%. The figures for the growth in experiment [19] and in experiment [20] were -0.603% (active) and 40.2%, respectively.
